A short description of test [1]: NCI Yeast Anticancer Drug Screen. Data for the rad50 strain (AID 155).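 Note: 0% = growth of vehicle-only cultures of the same strain.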 The conditions noted are these: S. cerevisiae rad50 strain growth inhibition; at 50.0 µM; stronger effect = higher value. An outline of the steps: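 Growth of the mutant yeast was measured after compound exposure and referenced to vehicle-treated cultures.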
Test [2] in a line: NCI Yeast Anticancer Drug Screen. Data for the mec2-1 strain (AID 157). The conditions noted are these: S. cerevisiae mec2-1 strain, at 50.0 µM, stronger effect = higher value. A digest of the protocol: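 Compounds were applied to mec2-1 yeast cells. Their growth was then compared with that of vehicle-treated cultures to give growth inhibition.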
The nature of test [3]: NCI Yeast Anticancer Drug Screen. Data for the sgs1 mgt1 strain (AID 161).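 Note: 0% = growth of cultures given vehicle only.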 The conditions noted are these: S. cerevisiae sgs1 mgt1 strain, at 50.0 µM, stronger effect = higher value. An outline of the steps:
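Growth of a repair-deficient yeast mutant was monitored after compound treatment and expressed as inhibition relative to vehicle-treated cultures.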

Test [4] can be described thus: NCI Yeast Anticancer Drug Screen. Data for the cln2 rad14 strain (AID 165).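 Note: 0% = growth equal to vehicle treated cultures.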 Particulars: S. cerevisiae cln2 rad14 strain, at 50.0 µM, stronger effect = higher value. A digest of the protocol:
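Strain: cln2 rad14 yeast, altered in cell cycle control and DNA damage repair. Read-out: growth inhibition vs vehicle.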

Test [5] can be described thus: NCI Yeast Anticancer Drug Screen. Data for the bub3 strain (AID 167). Particulars: S. cerevisiae bub3 mutant strain, at 50.0 µM, stronger effect = higher value. A digest of the protocol: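 Whole-cell yeast assay. The mutant strain was incubated with compounds, and growth inhibition was determined by comparison with vehicle-treated cells.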
A short description of test [6]: NCI Yeast Anticancer Drug Screen. Data for the mlh1 rad18 strain (AID 175). Particulars: S. cerevisiae mlh1 rad18 strain growth inhibition; at 50.0 µM; stronger effect = higher value. A digest of the protocol:
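A repair-deficient yeast strain is exposed to test compound, and growth is scored relative to vehicle-treated controls.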

Structures are written as SMILES. The panel holds about 79,000 compounds, 15% with a hit somewhere; the sample as a whole holds those more often. Values without a mark were called inactive. Activity calls are given as the source filed them. Cut-off read from the data, not from the text of the source: active = growth inhibition above about 70%; inactive = the rest.

`O=c1[nH]c(=O)c2nc3cc(-c4ccc5nc6[nH]c(=O)[nH]c(=O)c6nc5c4)ccc3nc2[nH]1`: the growth inhibition in test [1] is 14.2%; in test [2], 12.1%; in test [3] it was 12.4%; in test [4] it was 54%; in test [5], 2.65%; in test [6] it was 7%.

Turning to `COc1ccccc1NC(=O)C1=C(C)NC(C)=C(C(=O)Nc2ccccc2OC)C1c1ccccc1OC`, the growth inhibition was 15.2% in test [1]; -6.65% in test [2]; -26.8% in test [3]; 17.1% in test [4]; 0.35% in test [5]; 1.85% in test [6].

For the molecule `CCN(CC(=O)O)C(=O)c1cccnc1`, the growth inhibition is -17.9% in test [1]; 4.05% in test [2]; -33.4% in test [3]; -28.7% in test [4]; -6.6% in test [5]; -6.4% in test [6].

Regarding `CS(=O)(=O)N/N=C/C1C=CC=CC1` (stereo unspecified), the growth inhibition in test [1] was -6.9%; in test [2], 0.7%; in test [3], -6.25%; in test [4], -24.4%; in test [5] it was -12.2%; in test [6], -26.6%.

In the case of `COC(=O)CC1NC(=O)[C@]1(C)[C@H](C)O` (stereo partly specified), the growth inhibition in test [1] is -37.1%; in test [2], -16.2%; in test [3] it was -33%; in test [4], -14.3%; in test [5], -48.4%; in test [6] it was -48.9%.

Take `CC(=O)NNC(=O)NCCCCCCNC(=O)NNC(C)=O`: the growth inhibition was 16.1% in test [1]; 20.2% in test [2]; 25.4% in test [3]; 16.2% in test [4]; 17.9% in test [5]; 26.5% in test [6].

Turning to `CC1(C)OCC(C(OC(=O)c2ccc([N+](=O)[O-])cc2)C(OC(=O)c2ccc([N+](=O)[O-])cc2)C2COC(C)(C)O2)O1` (stereo unspecified), the growth inhibition in test [1] is 24.6%; in test [2] it was 4.25%; in test [3] it was -5.3%; in test [4], 41.2%; in test [5], 2.9%; in test [6], 20.4%.

With `O=C1C(Cl)C(c2ccccc2O)N1n1cnc2ccccc2c1=O` (stereo unspecified), the growth inhibition in test [1] was -29.4%; in test [2] it was 8.9%; in test [3], -12.5%; in test [4], -9.5%; in test [5], -7.8%; in test [6], -16.2%.

On to `CC1Cn2c(nccc2=O)S1` (stereo unspecified), for which the growth inhibition in test [1] was -15.1%; in test [2] it was -14.2%; in test [3], -33.4%; in test [4], 1.9%; in test [5] it was 3.5%; in test [6], -29.1%.

As to `CC1=C(CCC(C)CO)OC2CC3C4CC=C5CC(O)CCC5(C)C4CCC3(C)C12` (stereo unspecified), the growth inhibition in test [1] is 19.1%; in test [2], -0.65%; in test [3] it was 43.4%; in test [4], 9.95%; in test [5], 6.3%; in test [6], 0.85%.

For the molecule `CC(C)(C)CC(C)(C)c1c(O)cc(O)cc1Cl`, the growth inhibition is 99% (active) in test [1]; 99.3% (active) in test [2]; 94.8% (active) in test [3]; 99% (active) in test [4]; 99.2% (active) in test [5]; 99.2% (active) in test [6].

For `O=C(Nc1nc2ncn(CC(COc3ccccc3)OC(=O)c3ccccc3)c2c(=O)[nH]1)c1ccccc1` (stereo unspecified), the growth inhibition is -9.85% in test [1]; 9.55% in test [2]; 6.5% in test [3]; 15.2% in test [4]; 12.2% in test [5]; -6.65% in test [6].

On to `CCC1c2ccccc2[C@H]2C(c3ccccc3)=NN(c3ccccc3)[C@H]2N1CC` (stereo partly specified), for which the growth inhibition is 26.6% in test [1]; -5.05% in test [2]; -0.7% in test [3]; -2.9% in test [4]; 1.5% in test [5]; 40.5% in test [6].

With `c1ccc(N=C2SC(=NC3CCCCC3)N(C3CCCCC3)C2=Nc2ccccc2)cc1`, the growth inhibition in test [1] was 3.35%; in test [2], -18.9%; in test [3], -0.05%; in test [4], 9.1%; in test [5] it was -4.9%; in test [6], -29.3%.

As for `CCCCCCOC(=O)C[C@H]1C[C@H](C(=O)OCCCCCC)C1(C)C`, the growth inhibition in test [1] is -4.45%; in test [2], -15.6%; in test [3], 1.8%; in test [4] it was -36.6%; in test [5], -21.1%; in test [6] it was -7.3%.

For `COc1ccc(OC)c(N=Nc2cc(OC)ccc2OC)c1`, the growth inhibition in test [1] is -13.6%; in test [2], -7.8%; in test [3] it was 1.1%; in test [4], -13.8%; in test [5], 3.3%; in test [6], -11.9%.

As to `CCCCC(C)(CCN)CCCC`, the growth inhibition in test [1] is 5.05%; in test [2], 1.4%; in test [3], -5.05%; in test [4], 7.4%; in test [5] it was -3%; in test [6], 0.1%.

Turning to `CN(C)C(=O)C1Cc2ccccc2CC1C(=O)N(C)C` (stereo unspecified), the growth inhibition in test [1] is -0.4%; in test [2], -0.55%; in test [3], 0.85%; in test [4] it was -21.5%; in test [5] it was -3.6%; in test [6], -9.75%.

Take `O=C(Oc1ccccc1)N1CCCSC1=S`: the growth inhibition was 19.4% in test [1]; -14.3% in test [2]; 5.35% in test [3]; 31.4% in test [4]; 16.2% in test [5]; 51.2% in test [6].

As for `CC(=O)NC1c2ccccc2C(C)(C)C12CCC1(CC2)OCCO1` (stereo unspecified), the growth inhibition in test [1] is -33.5%; in test [2], -17.1%; in test [3], -4.8%; in test [4], 0.05%; in test [5], -3.8%; in test [6] it was -40.8%.

Take `CCOC(=O)C(Cc1ccc(O)cc1)NC(=O)c1cc2c(cn1)[nH]c1ccccc12` (stereo unspecified): the growth inhibition was 11% in test [1]; 16.2% in test [2]; 7.45% in test [3]; -19.8% in test [4]; -1% in test [5]; 4.65% in test [6].

These data come from PubChem BioAssay (NCI).
